Laboratory results as given in PubChem BioAssay (NCATS).
Unmarked numbers belong to inactive results. Results filed as inconclusive are left out. Where a call stands in place of a potency, no number is given. The source made the active and inactive calls. Calls follow the shape of the dose curve; as a rule, active = well fitted curve in the direction sought with a large enough effect; inconclusive = small, poorly fitted or top-dose-only effect, or another doubt; inactive = no such curve, though single readings can be large; an effect the other way counts as inactive or inconclusive.

What was measured:
[1] = test system: Zika virus NS2B-NS3 protease (linked construct); assay: Primary screen NINDS Rhodamine qHTS for Zika virus inhibitors (AID 1347160); also: nearly all actives have a fitted effect of over 55% in size
In short: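 Enzyme (25 nM, linked NS2B-NS3) was preincubated 15 min with compound in 10 mM Tris-HCl pH 8.0, 0.01% Tween 20. Rhodamine110 substrate (1.5 microM) was then added and fluorescence read at start and after 15 min.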

[2] = target: Calcium and integrin-binding protein 1 (Homo sapiens) (UniProt Q99828); assay: Primary qHTS for Identification of Calcium Integrin Binding Protein 1 (CIB1) Competitor (AID 1508620);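 also: GST tagged CIB1 binding a fluorescein labelled alphaIIb integrin peptide tracer; top concentration of the series differs between compounds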
Chain of Calcium and integrin-binding protein 1 (Homo sapiens) (Q99828 whole entry, looked up): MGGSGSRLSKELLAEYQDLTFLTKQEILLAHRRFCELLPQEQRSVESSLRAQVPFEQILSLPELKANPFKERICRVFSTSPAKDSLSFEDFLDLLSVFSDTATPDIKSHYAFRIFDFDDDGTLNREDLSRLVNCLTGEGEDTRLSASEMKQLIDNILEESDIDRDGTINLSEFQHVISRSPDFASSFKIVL
In short: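 Fluorescence polarization competition: CIB1-GST (1 uM final) preincubated with compound 15 min at room temperature, then FITC-labeled alphaIIb peptide (100 nM final) added for another 15 min. Polarization read at Ex 480/Em 540.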

[3] = target: Glutathione peroxidase 1 (Homo sapiens) (UniProt P07203); assay: Primary qHTS Assay for Inhibitors of Recombinant Selenoprotein Glutathione Peroxidase 1 (GPX1) (AID 1845191); also: nearly all actives have a fitted effect of over 65% in size
Chain of Glutathione peroxidase 1 (Homo sapiens) (P07203 whole entry, looked up): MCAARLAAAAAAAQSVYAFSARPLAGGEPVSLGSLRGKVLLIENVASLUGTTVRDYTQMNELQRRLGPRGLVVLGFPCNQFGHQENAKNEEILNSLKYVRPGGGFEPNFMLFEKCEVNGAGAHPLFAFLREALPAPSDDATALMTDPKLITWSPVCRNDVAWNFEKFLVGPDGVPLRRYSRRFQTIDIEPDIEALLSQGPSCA
In short: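 GPX1 10 nM, GR 100 nM, GSH 1 mM, NADPH 0.5 mM, CHP 0.5 mM (final). 30-min cpd preincubation, RT. Ex340/Em450 read t=0, t=15 min.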

[4] = target: Phospholipid hydroperoxide glutathione peroxidase GPX4 (Homo sapiens) (UniProt P36969); assay: Primary qHTS Assay for Inhibitors of Recombinant Selenoprotein Glutathione Peroxidase 4 (GPX4) (AID 1845192); also: nearly all actives have a fitted effect of over 65% in size; also: potency is read from the fitted curve at half-maximal effect
Chain of Phospholipid hydroperoxide glutathione peroxidase GPX4 (Homo sapiens) (P36969 whole entry, looked up): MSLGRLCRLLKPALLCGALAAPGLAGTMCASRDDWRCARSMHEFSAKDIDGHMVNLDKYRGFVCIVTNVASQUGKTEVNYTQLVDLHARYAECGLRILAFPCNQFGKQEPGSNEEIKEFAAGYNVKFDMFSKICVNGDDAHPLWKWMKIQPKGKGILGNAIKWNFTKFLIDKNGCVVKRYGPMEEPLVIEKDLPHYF
In short: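 qHTS, GR-coupled: GPX4 200 nM + cpd 30 min RT → GSH 1 mM, NADPH 0.5 mM, GR 100 nM → CHP 0.5 mM start; fluor 340/450 at t0 and t15 min; no-enzyme wells as control.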

[5] = Primary fluorescence-based thiol-reactive (MSTI) qHTS assay for identification of artifact compounds. (AID 1845221);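 also: thiol-reactive compounds lower the probe fluorescence signal; nearly all actives have a fitted effect of over 65% in size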
In short: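 Curve-fitted percent inhibition (4-parameter Hill) derived from fluorescence, Ex 525/Em 598 nm, scaled with Acetyl-MSTI and MSTI; 1 h incubation at room temperature.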

[6] = test system: Nanoluciferase (engineered Oplophorus gracilirostris luciferase); assay: Primary Nanoluciferase (NLuc) qHTS assay for identification of artifact compounds. (AID 1845222);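 also: NLuc secreted into diluted conditioned medium of S16 cells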
In short: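 Concentration-response data were obtained by luminescence after 5 min with Nano-Glo substrate at 1:100. The enzyme was diluted S16 NLuc-expressing cell medium, preincubated with compound for 15 min at RT. Curves were fitted with a 4-parameter Hill model.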

[7] = Primary redox qHTS assay for identification of artifact compounds. (AID 1845223)
In short: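 Redox-cycling detection via DTT (250 uM final) oxidation coupled to Amplex Red (25 uM)/HRP (250 mU/mL) in HBSS. 15 min preincubation plus 30 min after DTT, room temperature. Ex/Em 525/598 nm; 4-parameter Hill fit against DMSO and 10 uM DA3003.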

KB-3-1 = assay: Cytotoxic Profiling of Annotated Libraries Using Quantitative High-Throughput Screening (AID 1296008); conditions: Five cell lines viability, CellTiter-Glo ATP luminescence, 48-72 h; max response: active compounds read low; also: nearly all actives have a fitted effect of over 60% in size; also: potency is read from the fitted curve at half-maximal effect
In short: (§1)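 Compounds were pin-transferred onto cells and incubated 48 or 72 hr at 37 degree Celsius, 95% humidity. CellTiter-Glo was added, plates sat 10 min at room temperature, then ATP-coupled luminescence was imaged as the viability read-out.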

CAOV3 = assay: Primary qHTS to identify gynecologic anti-cancer compounds using libraries of approved drugs and bioactive compounds (AID 1345084); conditions: Gynecologic cancer cell panel viability, ATPlite luminescence, 48 h; series mostly up to 57.5 µM; also: nearly all actives have a fitted effect of over 55% in size; also: potency is read from the fitted curve at half-maximal effect
In short: (§2)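 Cytotoxicity screen measuring ATP content by luciferase luminescence. Each compound is applied at five concentrations for 48 h at 37 C with 5% CO2.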

CASKI = assay: as above; conditions: Gynecologic cancer cell panel viability, ATPlite luminescence, 48 h; series mostly up to 57.5 µM
In short: as §2

Es-2 = assay: as above; conditions: Gynecologic cancer cell panel viability, ATPlite luminescence, 48 h; series mostly up to 57.5 µM
In short: as §2

Hek293T = assay: as above; conditions: Gynecologic cancer cell panel viability, ATPlite luminescence, 48 h, control line for the selectivity index; series mostly up to 57.5 µM
In short: as §2

JEG-3 = assay: as above; conditions: Gynecologic cancer cell panel viability, ATPlite luminescence, 48 h; series mostly up to 57.5 µM
In short: as §2

OV90 = assay: as above; conditions: Gynecologic cancer cell panel viability, ATPlite luminescence, 48 h; series mostly up to 57.5 µM
In short: as §2

PA-1 = assay: as above; conditions: Gynecologic cancer cell panel viability, ATPlite luminescence, 48 h; series mostly up to 57.5 µM
In short: as §2

Tov-21-G = assay: as above; conditions: Gynecologic cancer cell panel viability, ATPlite luminescence, 48 h; series mostly up to 57.5 µM
In short: as §2

Tov112D = assay: as above; conditions: Gynecologic cancer cell panel viability, ATPlite luminescence, 48 h; series mostly up to 57.5 µM
In short: as §2

[8] = target: Luciferin 4-monooxygenase (Photinus pyralis) (UniProt P08659); assay: Primary firefly luciferase (FLuc) qHTS assay for identification of artifact compounds. (AID 1845220); conditions: outcome: dose series up to 54.1 µM unless noted; also: nearly all actives have a fitted effect of over 60% in size
In short: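 Reaction readout was CCD-imaged luminescence, taken 5 min after adding 10 nM purified firefly enzyme to compound-treated wells holding 10 uM luciferin and ATP in pH 7.6 buffer.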

CRL-7250 = normal cell line; assay: Cytotoxic Profiling of Annotated Libraries Using Quantitative High-Throughput Screening (AID 1296008); conditions: Five cell lines viability, CellTiter-Glo ATP luminescence, 48-72 h; max response: active compounds read low; also: nearly all actives have a fitted effect of over 60% in size; also: potency is read from the fitted curve at half-maximal effect
In short: as §1

C33A = assay: Primary qHTS to identify gynecologic anti-cancer compounds using libraries of approved drugs and bioactive compounds (AID 1345084); conditions: Gynecologic cancer cell panel viability, ATPlite luminescence, 48 h; series mostly up to 57.5 µM; also: nearly all actives have a fitted effect of over 55% in size; also: potency is read from the fitted curve at half-maximal effect
In short: as §2

CCOC(=O)c1ccc(-c2ccc(OC(=O)N(C)Cc3cccc(-c4ccncc4)c3)cc2)cc1
Potency [1]: inactive
Potency [2]: inactive
Potency [3]: inactive
Potency [4]: inactive
Potency [5]: inactive
Potency [6]: inactive
Potency [7]: inactive
max response (KB-3-1): 1.19%
Potency (CAOV3): inactive
Potency (CASKI): inactive
Potency (Es-2): inactive
Potency (Hek293T): inactive
Potency (JEG-3): inactive
Potency (OV90): inactive
Potency (PA-1): inactive
Potency (Tov-21-G): inactive
Potency (Tov112D): inactive

C[C@@H](CN1CCC2(CC1)C(=O)NCN2c1cccc(F)c1)NC(=O)c1ccc(Br)cc1
Potency [1]: inactive
Potency [3]: inactive
outcome [8]: inactive
Potency [5]: inactive
Potency [6]: inactive
Potency [7]: inactive
outcome (CRL-7250): inactive
Potency (C33A): inactive
Potency (CAOV3): inactive
Potency (Es-2): inactive
Potency (JEG-3): inactive
Potency (OV90): inactive
Potency (PA-1): inactive
Potency (Tov-21-G): inactive

CC12Cc3cn[nH]c3C=C1CCC1C2CCC2(C)C1CCC2(C)O (stereo not given)
Potency [1]: inactive
Potency [2]: inactive
Potency [3]: inactive
Potency [4]: inactive
outcome [8]: inactive
Potency [5]: inactive
Potency [6]: inactive
Potency [7]: inactive
outcome (CRL-7250): inactive
Potency (C33A): inactive
Potency (CAOV3): inactive
Potency (CASKI): inactive
Potency (Es-2): inactive
Potency (Hek293T): inactive
Potency (JEG-3): inactive
Potency (OV90): inactive
Potency (PA-1): inactive
Potency (Tov-21-G): inactive
Potency (Tov112D): inactive

C[C@]12CC[C@H](O)CC1=CC[C@@H]1C2CC[C@]2(C)[C@@H](C3=CC(=O)OC3)CC[C@]12O (stereo not given in full)
Potency [1]: inactive
Potency [2]: inactive
Potency [3]: inactive
Potency [4]: inactive
Potency [5]: inactive
Potency [6]: inactive
Potency [7]: inactive
Potency (CRL-7250): 5080 nM (active)
Potency (CASKI): inactive
Potency (Es-2): 11200 nM (active)
Potency (Tov-21-G): 10000 nM (active)
Potency (Tov112D): 7080 nM (active)

COc1cccc(NCC(F)Cn2c3ccc(Br)cc3c3cc(Br)ccc32)c1 (stereo not given)
Potency [1]: inactive
Potency [2]: inactive
Potency [3]: inactive
Potency [4]: inactive
outcome [8]: inactive
Potency [5]: inactive
Potency [6]: inactive
Potency [7]: inactive
Potency (KB-3-1): 18400 nM (active)
Potency (CASKI): 7940 nM (active)
Potency (OV90): inactive
Potency (PA-1): 20000 nM (active)
Potency (Tov112D): 10000 nM (active)

Cc1ccccc1C1=CCN(C)CC1
Potency [1]: inactive
Potency [2]: inactive
Potency [3]: inactive
Potency [4]: inactive
outcome [8]: inactive
Potency [5]: inactive
Potency [6]: inactive
max response (KB-3-1): 6.53%
Potency (CAOV3): inactive
Potency (CASKI): inactive
Potency (Es-2): inactive
Potency (Hek293T): inactive
Potency (JEG-3): inactive
Potency (OV90): inactive
Potency (PA-1): inactive
Potency (Tov-21-G): inactive
Potency (Tov112D): inactive

COc1ccc(CCNCc2ccc(OC)c3ccccc23)cc1
Potency [1]: inactive
Potency [2]: inactive
Potency [3]: inactive
outcome [8]: inactive
Potency [5]: inactive
Potency [6]: inactive
Potency [7]: inactive
max response (CRL-7250): -2.06%
max response (KB-3-1): -13.8%
Potency (C33A): inactive
Potency (CAOV3): inactive
Potency (CASKI): inactive
Potency (Es-2): inactive
Potency (Hek293T): inactive
Potency (OV90): inactive
Potency (PA-1): inactive
Potency (Tov-21-G): inactive
Potency (Tov112D): inactive

CO/C1=C\C(C)=C\[C@@H](C)[C@@H](O)[C@@H](C)C/C(C)=C/C=C/[C@H](OC)[C@@H]([C@@H](C)[C@@H](O)[C@H](C)[C@@]2(O)C[C@@H](O)[C@H](C)[C@@H](C(C)C)O2)OC1=O
Potency [1]: inactive
outcome [8]: inactive
Potency [5]: inactive
Potency [6]: inactive
Potency [7]: inactive
Potency (CRL-7250): 86.2 nM (active)
Potency (KB-3-1): 61.1 nM (active)
Potency (C33A): 141 nM (active)
Potency (CAOV3): 126 nM (active)
Potency (CASKI): inactive
Potency (Es-2): 79.4 nM (active)
Potency (Hek293T): 100 nM (active)
Potency (JEG-3): inactive
Potency (OV90): 89.1 nM (active)
Potency (PA-1): 89.1 nM (active)
Potency (Tov112D): 100 nM (active)

CO[C@H]1C[C@H](O[C@H]2CC[C@]3(CO)[C@H]4CC[C@]5(C)[C@@H](C6=CC(=O)OC6)CC[C@]5(O)[C@@H]4CC[C@]3(O)C2)O[C@H](C)[C@H]1O
Potency [1]: inactive
Potency [2]: inactive
Potency [3]: inactive
Potency [4]: inactive
Potency [5]: inactive
Potency [6]: inactive
Potency [7]: inactive
Potency (CRL-7250): 70.9 nM (active)
Potency (KB-3-1): 224 nM (active)
Potency (C33A): 89.1 nM (active)
Potency (CAOV3): 355 nM (active)
Potency (CASKI): 891 nM (active)
Potency (Es-2): 199 nM (active)
Potency (Hek293T): 224 nM (active)
Potency (OV90): 1000 nM (active)
Potency (PA-1): 112 nM (active)
Potency (Tov-21-G): 141 nM (active)
Potency (Tov112D): 31.6 nM (active)

COc1cc2c(cc1O)C1(C)CCC(O)C(C)(C)C1CC2=O (stereo not given)
Potency [1]: inactive
Potency [2]: inactive
Potency [3]: inactive
Potency [4]: inactive
outcome [8]: inactive
Potency [6]: inactive
Potency [7]: inactive
outcome (KB-3-1): inactive
Potency (C33A): inactive
Potency (CAOV3): inactive
Potency (CASKI): inactive
Potency (Es-2): inactive
Potency (Hek293T): inactive
Potency (JEG-3): inactive
Potency (OV90): inactive
Potency (PA-1): inactive
Potency (Tov-21-G): inactive
Potency (Tov112D): inactive

COc1ccc2[nH]c(-c3ccccc3)c(CCN(C)C)c2c1
Potency [1]: inactive
Potency [2]: inactive
Potency [3]: inactive
Potency [4]: 16100 nM (active)
outcome [8]: inactive
Potency [6]: inactive
Potency [7]: inactive
outcome (CRL-7250): inactive
Potency (C33A): inactive
Potency (CAOV3): inactive
Potency (CASKI): inactive
Potency (Es-2): inactive
Potency (Hek293T): inactive
Potency (JEG-3): inactive
Potency (OV90): inactive
Potency (PA-1): inactive
Potency (Tov-21-G): inactive
Potency (Tov112D): inactive

C[C@H](Nc1ncnc2nc[nH]c12)c1nc2ccc(F)cc2c(=O)n1-c1ccccc1
Potency [1]: inactive
Potency [2]: inactive
Potency [3]: inactive
outcome [8]: inactive
Potency [5]: inactive
Potency [6]: inactive
Potency [7]: inactive
max response (CRL-7250): -36.2%
max response (KB-3-1): -3.18%
Potency (C33A): inactive
Potency (CAOV3): inactive
Potency (CASKI): inactive
Potency (Es-2): inactive
Potency (JEG-3): inactive
Potency (OV90): inactive
Potency (PA-1): inactive
Potency (Tov-21-G): inactive
Potency (Tov112D): inactive

CN1CN(c2ccccc2)C2(CCN(CCCC(=O)c3ccc(F)cc3)CC2)C1=O
Potency [1]: inactive
Potency [2]: inactive
Potency [3]: inactive
Potency [4]: inactive
outcome [8]: inactive
Potency [5]: inactive
Potency [6]: inactive
Potency [7]: inactive
max response (KB-3-1): -4.39%
Potency (CAOV3): inactive
Potency (CASKI): inactive
Potency (Es-2): inactive
Potency (Hek293T): inactive
Potency (JEG-3): inactive
Potency (PA-1): inactive
Potency (Tov-21-G): inactive
Potency (Tov112D): inactive
